Experimental data as given in PubChem BioAssay AID488895 (Broad Institute, 2010).
Where “and” joins values, the source holds several entries; their conditions need not be identical. Equal entries are not always repeated. About 120 (0.035%) of roughly 340,000 compounds were called active.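 How the source made its calls: active means mean replicate inhibition at least 50% and at least half of replicates individually reaching 50%; inconclusive means only one of the two criteria met; inactive means neither criterion met.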 For the sample, actives were picked, then their nearest neighbours and some compounds at random.

Assay: blockers of twin-arginine translocation in E. coli – MC4100, TorA-mCherry reporter, fluorescence, single point, primary screen (AID 488895);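 further: exported cargo escapes ClpAP degradation while cytoplasmic cargo is degraded and loses fluorescence; 0% = median of neutral control wells and 100% = median of NaSCN control wells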
Conditions: E. coli MC4100 TorA-mCherry Tat export, at 10 µM, active compounds read high
For `COCCNc1nc(N)c([N+](=O)[O-])c(NCCO)n1`, the inhibition was -3.96% (inactive).
For `CCCNC(=O)N1CCC(c2ccc3c(c2)OCO3)CC1`, the inhibition was 3.31% (inactive).
For `Cc1noc(C)c1CSCC(=O)Nc1ccc(Br)cc1Cl`, the inhibition was -0.881% (inactive).
For `COc1cc2c(cc1OC)C(c1ccccc1Br)NC(=O)C2` (configuration not stated), the inhibition was 4.97% (inactive).
In the case of `COc1ccccc1NC(=S)N1CCN(c2ccc(F)cc2)CC1`, the inhibition is reported as 1.21% (inactive).
In the case of `COc1cc(C(=O)N2CCN(C/C=C/c3ccccc3)CC2)cc(OC)c1C`, the inhibition is reported as 6.19% (inactive).
In the case of `CCn1c(SCC(=O)c2ccc(Cl)s2)nnc1-c1cccs1`, the inhibition is reported as -0.241% (inactive).
With `NS(=O)(=O)c1cc(C(=O)OCC(=O)NNC(=O)c2ccccc2)ccc1Cl` the inhibition was -3.95% (inactive).
With `CCn1c(CC(=O)Nc2ccccc2)nnc1SCC(=O)N1CCOCC1` the inhibition was -5.24% (inactive).
For `CC1Sc2ccc(C(=O)NCc3ccccc3Cl)cc2NC1=O` (configuration not stated), the inhibition was -5.09% (inactive).
With `CC1(C)CC(=O)C(CC(=O)N2CCC(Cc3ccccc3)CC2)C(=O)C1` the inhibition was 3.6% (inactive).
In the case of `O=C(COc1coc(CN2CCN(c3ccccc3)CC2)cc1=O)N1CCc2ccccc21`, the inhibition is reported as -5.1% (inactive).
In the case of `CCC(C)(C(=O)NC1CCCCC1)N(C)C(=O)c1ccc2c(c1)OCO2` (configuration not stated), the inhibition is reported as 4.87% (inactive).
With `Cc1cc(N2CCCC2=O)cc(C)c1S(N)(=O)=O` the inhibition was -6.67% (inactive).
For `CN(C(=O)CN(CCO)CC(=O)N(C)C(C)(C)Cc1ccccc1)C(C)(C)Cc1ccccc1`, the inhibition was 19.2% (inactive).
With `CCc1c(O)cc2n(c1=O)-c1ccccc1C2(C)C` the inhibition was -2.57% (inactive).
In the case of `O=C(CNC(=O)OCc1ccccc1)NC1CCCCNC1=O` (configuration not stated), the inhibition is reported as 10.8% (inactive).
For `CC(=O)N1CCSc2ccc(S(=O)(=O)N3CCC(C)CC3)cc21`, the inhibition was 2.03% (inactive).
In the case of `CS(=O)(=O)N(CC(=O)N1CCOCC1)c1ccc2c3c(cccc13)CC2`, the inhibition is reported as 2.34% (inactive).
In the case of `C=CCSC(CC)(CC)C(N)=O`, the inhibition is reported as -4.28% (inactive).
For `CC1Cc2ccccc2N1C1=CC(=O)CC(C)(C)C1` (configuration not stated), the inhibition was -0.619% (inactive).
For `COc1cccc(C(C(=O)NC2CCCC2)N(C(=O)c2ccco2)c2cccc(C(C)=O)c2)c1OC` (configuration not stated), the inhibition was 7.67% (inactive).
In the case of `COc1ccc(Cl)cc1NC(=O)CN(C)C(=O)c1ccc2n[nH]nc2c1`, the inhibition is reported as -3.85% (inactive).
In the case of `O=C(CCc1[nH]c2ccccc2c1Sc1ccccc1)N(CCO)CCO`, the inhibition is reported as -4.7% (inactive).
With `CN(C)[C@@H]1C(=O)C(C(N)=O)=C(O)[C@@]2(O)C(=O)C3=C(O)c4c(O)ccc(Cl)c4[C@@H](O)[C@H]3C[C@@H]12` the inhibition was 151% (active).
In the case of `COc1ccc(C(=O)NCc2ccccc2C)cc1S(=O)(=O)NC1CCCC1`, the inhibition is reported as -5.16% (inactive).
With `CCn1ccnc1CN1CCCC(C(=O)c2ccc3c4c(cccc24)CC3)C1` (configuration not stated) the inhibition was -0.858% (inactive).
In the case of `Cn1c(SCC(=O)N2CCCCC2)nc2c(c1=O)SCC2`, the inhibition is reported as 1.18% (inactive).
With `COc1ccc(S(=O)(=O)Nc2cccc3c2O[C@H](CN(C)S(=O)(=O)c2ccc(OC)cc2)[C@@H](C)CN([C@H](C)CO)C3=O)cc1` the inhibition was 0.274% (inactive).
In the case of `O=C(O)CCCn1cc(NC(=O)COc2cccc(Cl)c2)cn1`, the inhibition is reported as -4.8% (inactive).
For `CC(C)CN(CC(C)C)C(=O)CN1c2cccc3cccc(c23)S1(=O)=O`, the inhibition was 0.144% (inactive).
For `CCCCCCCCCCCCC(NC(C)=O)(C(=O)OCC)C(=O)OCC`, the inhibition was 7.11% (inactive).
For `CC1(C)C(=O)C2(CCCCC2)C(=O)OC1c1cccs1` (configuration not stated), the inhibition was 3.17% (inactive).
In the case of `CN(CCc1ccccc1)C(=O)c1cccc(NC(=O)Cc2cccc(NC(=O)C3CCCN(C(=O)C4CCC4)C3)c2)c1` (configuration not stated), the inhibition is reported as 2.65% (inactive).
For `Nc1nc(Sc2ncccc2[N+](=O)[O-])n[nH]1`, the inhibition was -8.21% (inactive).
In the case of `O=C(c1cc2ccccc2s1)N1CCN(c2ccccn2)CC1`, the inhibition is reported as -5.47% (inactive).
In the case of `Cn1c(=O)c(C(=O)Nc2ncccn2)c(O)c2ccccc21`, the inhibition is reported as -0.24% (inactive).
For `CSc1ccc(/C=C/C(=O)NC23CC4CC(CC(C4)C2)C3)cc1`, the inhibition was 1.4% (inactive).
With `O=C(/C=N/O)Nc1ccccc1` the inhibition was 1.32% (inactive).
In the case of `Cn1cc(CN2CCCCC2c2ccccn2)c(-c2ccc3c(c2)OCCO3)n1` (configuration not stated), the inhibition is reported as 3% (inactive).
In the case of `O=C(NC(=S)NC1CCSC1=O)c1ccccc1F` (configuration not stated), the inhibition is reported as -9.37% (inactive).
In the case of `COc1ccc(Br)cc1/C=N/Nc1ccc(S(=O)(=O)Nc2ccccc2C(=O)O)cc1[N+](=O)[O-]`, the inhibition is reported as -2.56% (inactive).
In the case of `CC(=O)NC(C(=O)NCC(N)=O)C(C)C` (configuration not stated), the inhibition is reported as -5.64% (inactive).
In the case of `O=C(NCc1ccco1)c1ccc(NS(=O)(=O)c2cccc([N+](=O)[O-])c2)cc1`, the inhibition is reported as -12.7% (inactive).
With `CCn1cc(S(=O)(=O)c2cccc(C)c2)c(=O)c2cc(F)c(N3CCN(C)CC3)cc21` the inhibition was -3.59% (inactive).
For `CN1CCN(S(=O)(=O)c2ccc(N3CCN(c4ccccc4O)CC3)c([N+](=O)[O-])c2)CC1`, the inhibition was -4.89% (inactive).
In the case of `CC1CCCCC1NC(=O)Cn1c(=O)cnc2ccccc21` (configuration not stated), the inhibition is reported as 2.53% (inactive).
In the case of `CCSc1sc(CC)cc1C=O`, the inhibition is reported as -5.06% (inactive).
In the case of `C[n+]1ccccc1C1CCCC/C1=N\Nc1ccc([N+](=O)[O-])cc1[N+](=O)[O-]` (configuration not stated), the inhibition is reported as -6.35% (inactive).
In the case of `COc1cc(OC)cc(C(=O)NC2CCN(C(=O)N3c4ccccc4Sc4ccccc43)CC2)c1`, the inhibition is reported as 9.12% (inactive).
For `O=C(NCC(=O)N(Cc1cccs1)C(C(=O)NC1CCCCC1)c1ccco1)c1cccs1` (configuration not stated), the inhibition was 7.02% (inactive).
In the case of `COc1ccc(N(CC(=O)NCc2ccc(F)cc2)C(=O)CCC(=O)Nc2nccs2)cc1`, the inhibition is reported as 2.29% (inactive).
With `CC[C@]12c3[nH]c4cc(CCC(=O)N(C)C)ccc4c3CCN1C(=O)[C@@H](CC(=O)NCCCN(C)C)C[C@@H]2C(=O)N1CCN(C(=O)c2ccco2)CC1` the inhibition was -1.81% (inactive).
In the case of `CN1CC(=O)N=C1N`, the inhibition is reported as -7.3% (inactive) and -13.2% (inactive).
In the case of `COCCN1C(=O)C(=O)/C(=C(/O)c2ccc(S(=O)(=O)N3CCCCC3)cc2)C1c1ccc(OC)c(OC)c1` (configuration not stated), the inhibition is reported as -4.83% (inactive).
In the case of `Cc1ccc(NC(=S)N(CCN(C)C)Cc2cccs2)cc1C`, the inhibition is reported as -0.631% (inactive).
For `COCCCNC(=O)C1CC(=O)N(CCc2ccccc2)C1` (configuration not stated), the inhibition was 4.61% (inactive).
